# Bioassay records: PubChem, National Center for Advancing Translational Sciences (NCATS)
# ATXN2 expr inh – Primary qHTS for Inhibitors of ATXN expression; hit rate 0.72% among 360,000; Potency, µM (series often up to 57 µM), inactives show at the highest dose activity change, negative = inhibition, hits mostly inhibitors; HEK-293 ATXN2-luciferase reporter, luminescence, 24 h; further: on the % scale 0 is the no-effect control and ±100 the full control effect; nearly all actives have a fitted effect of over 55% in size
#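 ATXN2-luciferase reporter cells (luciferase flanked by upstream and downstream ATXN2 gene portions) were treated 24 h at 37 °C with compounds at up to 57 uM. SteadyGlo luminescence gave expression; GF-AFC fluorescence gave viability.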
# HepG2 tox-1 – qHTS for Inhibitors of TGF-b: Cytotox Counterscreen. HepG2 CAGA-GFP viability, ATP luminescence, 18 h. Potency, µM (top dose mostly 46.1 µM), for the others: at the highest dose activity change, negative = cytotoxicity, hits mostly cytotoxic. hit rate 0.76% among 410,000. AID 588856, 2011
#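 CellTiter-Glo luminescence gave cytotoxicity after 18 hours at 37 degrees C. The cells were HepG2 CAGA-GFP in 1% FBS DMEM, stimulated with 500 pg/mL TGF-beta after compound addition. %Activity was normalised to no-cell wells (complete cell-killing) and DMSO (no toxicity), and curves were fitted and classified.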
# TGFb inhibitor – qHTS for Inhibitors of TGF-b; HepG2 CAGA-GFP TGF-b/SMAD3 reporter, GFP fluorescence, 18 h; TGF-beta stimulated, 500 pg/mL final; Potency, µM (doses to about 46.1 µM), for the others: top-dose activity, negative = inhibition, usual class: inhibitors; hit rate 1.2% among 410,000; AID 588855, 2011; further: on the % scale 0 is the no-effect control and ±100 the full control effect; nearly all actives have a fitted effect of over 65% in size
#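 Using HEPG2 CAGA-GFP reporter cells at 1000 cells/well, we pinned test compounds, stimulated with recombinant TGF-beta (500 pg/mL final) and measured total well GFP after 18 h.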
# KB-V1 cytotox – qHTS assay for MDR1-selective chemotherapeutics: Primary screen using the drug-selected MDR subline cells KB-V1. AID 1347076, 2019. KB-V1 MDR cells viability, CellTiter-Glo, 72 h. hit rate 3.4% among 400,000. Potency, µM (titrated, usually from 46.1 µM), most hits filed as cytotoxic; further: on the % scale 0 is the no-effect control and ±100 the full control effect; nearly all actives have a fitted effect of over 60% in size
#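 Cells of the MDR subline KB-V1 are plated, dosed with compound at multiple concentrations, and incubated 72 h at 37 degrees C; CellTiter-Glo is then added and luminescence read after 10 min.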
# KB-3-1 tox – qHTS assay for MDR1-selective chemotherapeutics: Primary screen using the parental adenocarcinoma cell KB-3-1 | KB-3-1 viability, CellTiter-Glo ATP luminescence, 72 h | Potency, µM (doses to about 46.1 µM), most hits filed as cytotoxic | hit rate 1.4% among 400,000 | AID 1347075, 2019; further: on the % scale 0 is the no-effect control and ±100 the full control effect; nearly all actives have a fitted effect of over 60% in size
#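 Luminescent ATP read-out (CellTiter-Glo) measures survival of drug-naive KB-3-1 cells after 72 h compound exposure at 37 °C. Titration series was screened from lowest to highest concentration, with DMSO vehicle plates as background controls.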
# S2 tox – Viability Counterscreen for Primary qHTS for Inhibitors of ATXN expression; S2 cells (HEK-293 line with an ATXN2-luciferase reporter) viability, CellTiter-Fluor protease fluorescence, 24 h; AID 651635, 2014; hit rate 0.49% among 400,000; Potency, µM (highest dose often 56.7 µM), usual class: cytotoxic; further: nearly all actives have a fitted effect of over 40% in size
# TGFb confirm – qHTS for Inhibitors of TGF-b: Confirmation of Cherry Picks; shares compounds with TGFb inhibitor; HepG2 CAGA-GFP TGF-b reporter, GFP fluorescence, 18 h; cells stimulated with TGF-beta, 500 pg/mL; Potency, µM (top dose mostly 46.1 µM), inactives show top-dose activity, negative = inhibition, most hits filed as inhibitors; hit rate 63% among 1,600; AID 720534, 2013; further: on the % scale 0 is the no-effect control and ±100 the full control effect; nearly all actives have a fitted effect of over 65% in size
# HepG2 tox-2 – qHTS for Inhibitors of TGF-b: Cytotox Counterscreen for Cherry Picks. shares compounds with TGFb inhibitor. HepG2 CAGA-GFP viability, ATP luminescence, 18 h; cells stimulated with TGF-beta, 500 pg/mL. Potency, µM (titrated, usually from 46.1 µM), without a hit: at the top dose activity, negative = cytotoxicity, usual class: inhibitors. hit rate 27% among 1,600. AID 720535, 2013; further: on the % scale 0 is the no-effect control and ±100 the full control effect; nearly all actives have a fitted effect of over 70% in size
# TGFb CCL64 inh – qHTS for Inhibitors of TGF-b: CCL64 Cells Orthogonal Assay for Cherry Picks; CCL64 CAGA-GFP reporter, TGF-b stimulated, GFP fluorescence, 18 h; hit rate 41% among 1,600; shares compounds with TGFb inhibitor; Potency, µM (series often up to 46.1 µM), inactives show at the highest dose activity, negative = inhibition, hits mostly inhibitors; AID 720536, 2013; further: nearly all actives have a fitted effect of over 65% in size
# COP TGFb inh – qHTS for Inhibitors of TGF-b: Hit Validation in HepG2 Cells using COP promoter. Potency, µM (titrated, usually from 46.1 µM), for inactives: at the highest dose activity, negative = inhibition, actives largely listed as inhibitors. hit rate 3% among 1,600. shares compounds with TGFb inhibitor. HepG2 COP-GFP TGF-b reporter, GFP fluorescence, 18 h; cells stimulated by added recombinant TGF-beta; further: nearly all actives have a fitted effect of over 70% in size
# Active calls of the source: *; i = inactive; ? = inconclusive; . = no result shown; ! = a repeat was not active. An excerpt weighted towards active compounds, which were near 5.9% of everything screened. The call rests on the fitted dose curve; in most records, active means well fitted curve in the direction sought with a large enough effect; inconclusive means small, poorly fitted or top-dose-only effect, or another doubt; inactive means no such curve, though single readings can be large; an effect the other way counts as inactive or inconclusive. Potency means the concentration at half of the fitted maximal effect.
SMILES,ATXN2 expr inh,HepG2 tox-1,TGFb inhibitor,KB-V1 cytotox,KB-3-1 tox,S2 tox,TGFb confirm,HepG2 tox-2,TGFb CCL64 inh,COP TGFb inh
CCCc1nc2ccc(Br)cc2c(=O)n1-c1ccc([N+](=O)[O-])c(C(F)(F)F)c1,-35%,-31%,7.1µM*,16µM*,?,i,?,-27%,?,-1%
CCC1(OC(=O)CN)C(=O)OCc2c1cc1n(c2=O)Cc2cc3ccccc3nc2-1 (stereo unspecified),0.0095µM*,-20%,2.2µM*,?,?,.,1.2µM*,0.58µM*,2.3µM*,9%
Oc1ccc2c3c1O[C@H]1[C@@H](O)CC[C@@]4(O)[C@@H](C2)N(CC2CCC2)CC[C@]314,4%,-1%,21%,i,i,i,.,.,.,.
Cc1ccc(Cl)cc1N1CCN(C(=O)C2CCCN(S(=O)(=O)c3ccc(Br)s3)C2)CC1 (stereo unspecified),-5%,4%,?,i,?,i,.,.,.,.
NC(=S)c1cn(C2OC(CO)C(O)C2O)c2ncnc(N)c12 (stereo unspecified),.,-37%,0.32µM*,i,?,?,0.26µM*,0.16µM*,0.46µM*,44%
CC1=CC2OC3CC4OC(=O)C=CC=CC(C(C)O)OCC(O)C(C)CC(=O)OCC2(CC1O)C4(C)C31CO1 (stereo unspecified),-69%,4%,-107%,?,0.0092µM*,?,0.041µM*,.,0.029µM*,-1%
COc1ccc(S(=O)(=O)N2c3ccc(F)cc3CCC2C)cc1 (stereo unspecified),.,-28%,6.3µM*,1.6µM*,1.6µM*,?,4.1µM*,-7%,5.8µM*,-16%
COC(=O)C12CCc3cc(OC)ccc3C1=CC(=O)C2 (stereo unspecified),.,-3%,-2%,i,i,i,.,.,.,.
Nc1ncnc2c1ccn2[C@@H]1O[C@H](CO)[C@@H](O)[C@H]1O,1.1µM*,1µM*,0.45µM*,0.21µM*,0.18µM*,3.2µM*,0.58µM*,0.92µM*,0.82µM*,45%
C[C@H]1CCC/C=C/[C@@H]2C[C@H](O)C[C@H]2[C@H](O)/C=C/C(=O)O1,?,-32%,0.13µM*!,0.58µM*,0.065µM*,i,0.12µM*,?,?,64%
O=Cc1ccc(O)cc1,.,10%,1%,i,i,.,.,.,.,.
CC[C@H]1CN2CCc3cc(OC)c(OC)cc3C2C[C@@H]1C[C@H]1NCCc2cc(OC)c(OC)cc21 (stereo partly specified),-76%,-20%,-109%,2.1µM*,0.21µM*,?,0.052µM*,2.9µM*,0.073µM*,35%
O=c1c2ccccc2nc2n1CCS2(=O)=O,15%,-29%,?,i,i,i,.,.,.,.
CC1=CC2OC3CC4OC(=O)C=CC=CC(=O)OCCC(C)C(O)C(=O)OCC2(CC1O)C4(C)C31CO1 (stereo unspecified),?,-3%,-119%,0.52µM*,0.15µM*,?,0.012µM*,.,0.0046µM*,10%
CC1=C(N2CC2)C(=O)C(CO)=C(N2CC2)C1=O,0.12µM*,-110%,0.32µM*,0.26µM*,0.46µM*,2.7µM*,0.1µM*,0.21µM*,-113%,-87%
COc1ccccc1N1CCN(Cc2ccccc2F)CC1,-12%,-19%,-4%,i,i,?,.,.,.,.
Cc1ccc(-c2nnc(Nc3ccc(OC(F)(F)Cl)cc3)c3ccccc23)cc1S(=O)(=O)NC(C)(C)CO,0%,-28%,?,i,?,i,.,.,.,.
CCCCn1c(N)c(C(=O)NCc2cccs2)c2nc3ccccc3nc21,-30%,-82%,10µM*,13µM*,?,i,?,-25%,?,6%
COc1ccc(C)cc1NC(=O)Cn1c(=O)oc2cc(S(=O)(=O)N3CCCCC3)ccc21,-11%,-34%,-24%,i,i,i,.,.,.,.
c1ccc2c(CN3CCCCCCC3)c[nH]c2c1,-10%,-26%,?,15µM*,21µM*,?,21µM*,23µM*,8.2µM*,-4%
COc1ccc2nc(N3CCN(C(=O)CS(=O)(=O)c4ccc(C)cc4)CC3)sc2c1,.,-9%,?,.,.,.,.,.,.,.
CC(=O)OC1(C)CC(C)C(=O)C(C(O)CC2CC(=O)NC(=O)C2)C1 (stereo unspecified),0.03µM*,-33%,-92%,?,?,?,0.052µM*,0.13µM*,0.021µM*,5%
O=C1NCN(c2ccccc2)C12CCN(C(c1cc3ccccc3o1)c1nnnn1C1CCCCC1)CC2 (stereo unspecified),?,-111%,10µM*,i,?,?,18µM*,?,23µM*,?
OC1CCC(Nc2ccn3nc(-c4cccc(OCc5ccccc5)c4)cc3n2)CC1 (stereo unspecified),-5%,-25%,-19%,i,i,?,.,.,.,.
